# Bioassay records: PubChem, National Center for Advancing Translational Sciences (NCATS)
# An excerpt weighted towards active compounds, which were near 19% of everything screened.
# TDP1 cell noCPT: qHTS for Inhibitors of human tyrosyl-DNA phosphodiesterase 1 (TDP1): qHTS in cells in absence of CPT | hit rate 15% among 420,000 | Potency, µM (highest dose often 46.2 µM), inactives show at the top dose activity change, negative = growth inhibition, usual class: inhibitors | AID 686978, 2013 | DT40 Tdp1-/- hTDP1 cells, no CPT, ATP luminescence, 48 h; also: nearly all actives have a fitted effect of over 55% in size
#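 Chicken DT40 Tdp1-/- cells stably complemented with human TDP1 were seeded at 400 cells/well with DMSO in place of 20 nM camptothecin. After compound pinning, cells grew at least 48 hr at 37 °C; viability read by CellTiter-Glo luminescence.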
# HT1080 IDH1KD tx: qHTS for induction of synthetic lethality in tumor cells producing 2HG: qHTS for the HT-1080-IDH1KD cell line; HT-1080 IDH1 knockdown viability, ATP luminescence, 48 h; Potency, µM (highest dose often 46.1 µM), without a hit: at the highest dose activity, negative = toxicity, usual class: cytotoxic; hit rate 2% among 360,000;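 also: 0% = DMSO wells and -100% = cell-free medium wells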
#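 In this qHTS, HT-1080 cells depleted of IDH1 are exposed for 48 h at 37 °C to compound titrations. Toxicity is scored from CellTiter-Glo luminescence, with DMSO as full viability and medium alone as none.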
# KB-V1 MDR tox: qHTS assay for MDR1-selective chemotherapeutics: Primary screen using the drug-selected MDR subline cells KB-V1. KB-V1 MDR cells viability, CellTiter-Glo, 72 h. Potency, µM (highest dose often 46.1 µM), hits mostly cytotoxic. hit rate 3.4% among 400,000; also: nearly all actives have a fitted effect of over 60% in size
#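 Cells of the MDR subline KB-V1 are plated, dosed with compound at multiple concentrations, and incubated 72 h at 37 degrees C; CellTiter-Glo is then added and luminescence read after 10 min.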
# HT1080NT lethal: qHTS for induction of synthetic lethality in tumor cells producing 2HG: qHTS for the HT-1080-NT fibrosarcoma cell line. HT-1080-NT fibrosarcoma viability, CellTiter-Glo ATP luminescence, 48 h. Potency, µM (titrated, usually from 46.1 µM), for the others: top-dose activity, negative = less viability, actives largely listed as cytotoxic. hit rate 1.6% among 360,000. AID 686970, 2013;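 also: NT is the 2HG producing partner of a matched IDH1 knockdown line; 0% = DMSO-treated cells and -100% = media-only wells without cells; nearly all actives have a fitted effect of over 55% in size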
#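 750 cells/well, RPMI + 5% FBS; 2 h settle, compound pin-transfer, 48 h at 37 degrees C. CellTiter-Glo 10 min RT, luminescence. Normalized to DMSO and media-only wells.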
# DT40 TDP1 CPT: qHTS for Inhibitors of human tyrosyl-DNA phosphodiesterase 1 (TDP1): qHTS in cells in presence of CPT | chicken DT40 Tdp1-/-;hTDP1 cells + 20 nM CPT, ATP luminescence, 48 h | Potency, µM (doses to about 46.2 µM), inactives show top-dose activity change, negative = growth inhibition, actives largely listed as inhibitors | AID 686979, 2013 | hit rate 12% among 420,000; also: nearly all actives have a fitted effect of over 55% in size
#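 Chicken DT40 Tdp1-/- cells stably complemented with human TDP1 were seeded at 400 cells/well in medium containing 20 nM camptothecin, exposed to pin-transferred compounds, and grown at 37 °C for at least 48 hr. Viability was read as ATP luminescence.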
# KB-3-1 cytotox: qHTS assay for MDR1-selective chemotherapeutics: Primary screen using the parental adenocarcinoma cell KB-3-1; AID 1347075, 2019; Potency, µM (doses to about 46.1 µM), hits mostly cytotoxic; KB-3-1 viability, CellTiter-Glo ATP luminescence, 72 h; hit rate 1.4% among 400,000; also: nearly all actives have a fitted effect of over 60% in size
#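 72 h, 37 °C compound treatment of KB-3-1 parental cells; CellTiter-Glo added, 10 min, luminescence read. Data corrected against DMSO-only plates and normalized before curve fitting.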
# An asterisk follows results filed as active; i = inactive; ? = inconclusive; . = no result given. Calls follow the shape of the dose curve; as a rule, active = well fitted curve in the direction sought with a large enough effect; inconclusive = small, poorly fitted or top-dose-only effect, or another doubt; inactive = no such curve, though single readings can be large; an effect the other way counts as inactive or inconclusive. Unless noted, % is scaled to controls: 0 for no effect and ±100 for the full control effect; potency is read from the fitted curve at half-maximal effect.
SMILES,TDP1 cell noCPT,HT1080 IDH1KD tx,KB-V1 MDR tox,HT1080NT lethal,DT40 TDP1 CPT,KB-3-1 cytotox
Clc1cccc(CN2CCN(Cc3nc(CCc4ccccc4)no3)CC2)c1,-13%,-6%,i,-17%,?,i
CC1CC1C(=O)Nc1cc(S(=O)(=O)N2CCOCC2)ccc1N1CCCC1 (stereo not given),-1%,18%,i,16%,17%,i
CCCc1nc2ccc(C)cn2c1Cc1ccccc1OC,21µM*,18µM*,?,?,21µM*,i
O=S(=O)(Nc1ccc(S(=O)(=O)Nc2nccs2)cc1)c1ccc2c(c1)OCCO2,-15%,?,i,-20%,?,i
COc1cc2c(cc1OC)C(C)N(C(=O)Nc1ccccc1)CC2 (stereo not given),4.1µM*,2.6µM*,?,2.9µM*,3.7µM*,6.5µM*
C=CCn1c(COc2ccc(Cl)cc2)nnc1SCC(=O)c1c(N)n(C)c(=O)n(C)c1=O,-9%,8%,i,3%,0%,i
O=C(O)c1ccc(COCC(F)(F)C(F)F)o1,8%,15%,?,23%,-2%,i
O=C(c1ccc(COc2ccccc2Cl)o1)N1N=C(C(F)F)CC1(O)C(F)F (stereo not given),16µM*,?,i,?,23µM*,i
CCC(Sc1nc2c(sc3ccccc32)c(=O)n1CCc1ccc(OC)c(OC)c1)C(=O)N(CC)CC (stereo not given),5.8µM*,.,i,.,6.5µM*,i
Cc1ccc(S(=O)(=O)N(C)C)cc1NC(=O)CSc1ncc(C(F)(F)F)cc1Cl,?,-17%,?,-17%,?,i
CCCCCCn1cc(CN2CC(N3CCCCC3)CS2(=O)=O)nn1 (stereo not given),-19%,5%,i,-1%,-5%,i
CN1C(=O)c2ccc(NC(=O)c3ccc(N4CCCCC4)c([N+](=O)[O-])c3)cc2C1=O,?,-5%,i,3%,23µM*,i
CCOC(=O)CC1(C)c2nc(NC(C)=O)sc2Cc2sc(NC(C)=O)nc21,-16%,30%,i,7%,-12%,i
CCc1cc(-c2[nH]ncc2-c2ccc3c(c2)OCO3)c(O)cc1O,11µM*,?,9.2µM*,?,18µM*,i
CCOc1ccc(NCc2nnc(SCC(=O)Nc3nc(-c4ccccc4)cs3)n2-c2ccccc2)cc1,23µM*,-29%,i,-25%,?,?
COc1cc(OC)cc(C(=O)N[C@H](C(=O)OCC(=O)c2ccc(C)c([N+](=O)[O-])c2)C(C)C)c1,-24%,9%,i,9%,-24%,i
CCc1cc2c(cc3c(=O)n(CCCC(=O)NCc4ccccc4Cl)nc(CC)n32)s1,23µM*,.,.,.,?,.
N#Cc1ccccc1S(=O)(=O)N1CCN(C(=O)C2COc3ccccc3O2)CC1 (stereo not given),-5%,-6%,21µM*,-3%,-10%,i
CC(C)NC(=O)CSc1ccccc1C(=O)NNC(=O)Cn1ccc(C(F)(F)F)n1,?,3%,i,3%,-22%,i
CCOc1nc(C#N)nc(N(c2ccccc2)c2ccccc2)n1,-7%,.,?,.,1%,?
O=C(Nc1ccnn1C1CCN(Cc2ccc(Cl)cc2)CC1)C1CCCC1,-23%,1%,.,4%,-19%,.
CCOCCc1nn2c(=O)cc(COC(=O)CNC(=O)c3ccc(F)cc3)nc2s1,-3%,.,?,.,5%,i
COc1ccc(NC(=O)N2CC[C@@]3(CCCNC3)C2)cc1,-21%,.,.,.,-20%,.
CN(C)CCCN(Cc1cc2cc3c(cc2[nH]c1=O)OCO3)C(=S)Nc1cccc(Cl)c1,29µM*,-22%,i,15µM*,?,i
Fc1ccc(CNCc2ccco2)cc1,18%,21%,?,12%,-23%,i
SMILES,TDP1 cell noCPT,HT1080 IDH1KD tx,KB-V1 MDR tox,HT1080NT lethal,DT40 TDP1 CPT,KB-3-1 cytotox
O=[N+]([O-])c1ccc2c(c1)c1ccccc1n2CCO,?,?,8.2µM*,?,9%,?
CC1(C)Cc2c(c(-c3ccco3)nc3sc4c(NCCN5CCOCC5)ncnc4c23)CO1,21µM*,16µM*,i,23µM*,8.2µM*,i
CC(=O)Nc1ccc(OCC(O)Cn2c(C(C)C)nc3ccccc32)cc1 (stereo not given),1%,1%,i,22%,9%,i
OCCCNc1ncnc2c1ncn2[C@H]1CN(Cc2ccco2)C[C@@H](CO)O1,-1%,26%,i,28%,6%,i
COc1ccccc1/C=C/C1(C(=O)NC2CCCC2)CC(=O)N1c1ccc(F)cc1 (stereo not given),?,8.2µM*,?,?,18µM*,i
COc1ccc(CN2CCN(C(=O)c3ccccc3C(=O)c3ccccc3)CC2)cc1OC,-19%,-1%,16µM*,2%,?,i
CSc1cccc(NC(=S)Nc2ccc(F)cc2)c1,?,5%,i,-4%,23µM*,i
COc1cccc(CNC(=O)COCc2cc(-c3ccc4c(c3)OCO4)on2)c1,?,.,i,.,?,i
CC(C)C[C@@H](CSc1ccc(Br)cc1)N1CCN(C)CCC1=O,?,-4%,i,-3%,?,i
CCOC(=O)C1=C(CSc2nc3c(cc2C#N)CCC3)OC(N)=C(C#N)C1c1ccccc1 (stereo not given),?,?,i,?,29µM*,i
Cc1cccc(-n2c(SCc3cc(=O)n4ccsc4n3)nc3ccccc3c2=O)c1,15µM*,7%,?,1%,?,?
Cc1cc(C(=O)CSc2nc(N)cc(N)n2)c(C)n1CC1CCCO1 (stereo not given),?,-2%,i,?,?,i
